Only some compounds are listed: those with a hit (about 14% of all), similar ones and a draw of the others.
MARV entry inh – inhibitors of Marburg virus binding or cell entry | Marburg virus pseudotyped entry inhibition, cell reporter | AID 540276 | Potency, µM (series often up to 37.8 µM), actives largely listed as inhibitors | 300,000 tested, 1.8% active; calls by dose curve; tested in HEK293 cells
HCMV antiviral – blocks human cytomegalovirus replication | activity change, negative = inhibition, % at 57.5 µM | 410,000 tested, 4.5% active | HFF cells, HCMV-luciferase reporter, 72 h; hits give low values | AID 1259415; in the data active means activity change below about -60%; inconclusive means no clear call, values can overlap the other calls; inactive means above about -39%
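Two-dose cell screen: HFF monolayers treated with compounds and infected with luciferase-expressing HCMV at 1 PFU/cell, 72 h at 37C, then lysed for luciferase measurement.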
LASV entry inh – blocks Lassa virus binding to or entry into cells | Lassa virus pseudotype entry inhibition, cell reporter | Potency, µM (highest dose often 37.9 µM), hits mostly inhibitors | 300,000 tested, 1.2% active; calls by dose curve; tested in HEK293 cells; further: nearly all actives have a fitted effect of over 50% in size
Pf growth 48h – P. falciparum growth inhibition at 48 hours (one generation); P. falciparum luciferase growth in erythrocytes, 48 h; Potency, µM (highest dose often 28.7 µM), most hits filed as inhibitors; 310,000 tested, 5.9% active
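Compounds are pin-transferred into medium, infected erythrocytes (2% hematocrit, 0.1% parasitemia final) are added, and plates sit one parasite generation at 37 C in 5% CO2. Detection reagent is then added and luminescence measured.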
HCV inh – inhibitors of hepatitis C virus infection | Huh7.5.1 HCVcc-Cre infection, luciferase reporter, 44 h | Potency, µM (top dose mostly 41.8 µM), most hits filed as inhibitors | 340,000 tested, 3.4% active
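Infectious HCVcc-Cre (~0.5 moi) was added to cells just after compound, with cells seeded 4 h earlier at 1,000 per well. Luciferase activity after 44 h culture reported infection; substrate was incubated 15 min at room temperature before reading.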
Pf growth 96h – inhibits malaria parasite growth, 96 h; P. falciparum luciferase reporter growth, 96 h; 320,000 tested, 6.9% active; Potency, µM (series often up to 28.7 µM), hits mostly inhibitors
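Two-generation exposure (96 h) targets delayed-death phenotype. Reporter parasites carrying integrated firefly luciferase, in red cells at 2% hematocrit and 0.05% parasitemia final, kept at 37 C, 5% CO2; luminescence loss indicates inhibition.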
Hits are given with their value; i = inactive; ? = inconclusive; nt = no result shown; ! = not active in a repeat. Unless noted, the call rests on the fitted dose curve; in most records, active means well fitted inhibition curve with a large enough effect; inconclusive means small, poorly fitted or top-dose-only effect, or another doubt; inactive means no such curve, though single readings can be large or run the other way.

SMILES	MARV entry inh	HCMV antiviral	LASV entry inh	Pf growth 48h	HCV inh	Pf growth 96h
O=C(C1CCN(Cc2ccc(F)cc2)CC1)N(CCO)Cc1ccccc1	i	i	i	i	i	nt
COc1ccc2cc(C(=O)C3CCCN(C(=O)c4cccnc4)C3)ccc2c1 (stereo not drawn)	?	i	?	i	?	11.7µM
Cc1ccccc1C(=O)N1CCC[C@@H]1C(=O)N1CCC[C@H]1C(=O)NCc1ccncc1	nt	i	nt	nt	nt	nt
Cc1occc1-c1nnc(SCC(=O)Nc2ccc(F)cc2)n1Cc1ccccc1	?	i	?	?	?	?
O=C(CSc1nc(SCC(=O)NCc2ccccc2)n(-c2ccccc2)n1)NCc1ccccc1	?	i	?	nt	?	9.28µM
CC(c1ccccc1)N1C(=O)c2ccc(C(=O)Nc3ccccc3C(=O)O)cc2C1=O (stereo not drawn)	nt	-80.2	nt	i	i	?
Cc1cccc(Nc2nc(N)c([N+](=O)[O-])c(N3CCOCC3)n2)c1	5.62µM	i	i	?	i	?
O=C(Nc1nnc(SCC(=O)N2CCCc3ccccc32)s1)c1cccc2ccccc12	i	i	i	i	i	i
Cc1cccc(CC(=O)Nc2ccc(C(=O)N3CCOCC3)cc2)c1	i	i	i	i	nt	2.33µM
CCN(CC)C(=O)CSc1nc2cc3c(cc2c(=O)n1CCCCCC(=O)NCCc1ccc(OC)c(OC)c1)OCO3	nt	-82.5	i	nt	nt	nt
Cc1ccc(OCc2nnc(SCC(=O)c3ccccc3)n2Cc2ccco2)cc1	?	i	?	?	?	i
CC(Nc1ccccc1)c1ccncc1 (stereo not drawn)	i	i	i	i	i	i
O=C(Nc1ccc2c(c1)C(=O)NC2=O)c1ccccc1Cl	nt	i	nt	i	i	i
COC(=O)c1c(NC(=O)c2ccccc2)sc(Cc2ccccc2)c1C	i	-62.4	i	i	i	i
C[C@H]1CCC/C=C/[C@@H]2C[C@H](O)C[C@H]2[C@H](O)[C@H](S(=O)c2ccc(O)cc2)CC(=O)O1 (stereo partly drawn)	?	-99	1.3µM	nt	0.56µM	nt
Nc1cc(Cl)ccc1N1CCCCC1	nt	i	nt	i	i	i
CC(=O)N1Cc2cc(C(=O)NCC(F)(F)F)nc(-c3cccc(-c4cccnc4)c3)c2[C@H]1CCO	nt	i	nt	nt	nt	nt
Cc1onc(-c2ccccc2)c1C(=O)NC(=S)NNC(=O)c1ccccc1O	3.2µM	-70	?	?	?	?
Cc1ccc(-c2cc(-c3ccco3)c3c(N)c(C(=O)NN)oc3n2)cc1	nt	i	nt	4.65µM	?	?
Cc1ccc(NC(=O)C(=O)c2cn(CC(=O)N3CCCCC3)c3ccccc23)cc1	?	i	?	i	?	?
Cc1cccc(C)c1NC(=O)CSc1nnc(-c2ccoc2C)n1C	i	i	i	i	i	9.3µM
Cc1nnc2n1N=CC=C(c1ccccc1)S2	?	-99	?	?	?	?
COc1c(Cl)cc(Cl)cc1/C=C/C(=O)c1ccc(NC(=O)c2cccs2)cc1	11µM	-99	?	5.2µM	14µM	i
Cc1ccc2nc(/C(C#N)=C\c3ccc(Oc4ccc([N+](=O)[O-])cn4)cc3)[nH]c2c1	i	i	i	9.28µM	?	?
CC(C)C[C@@H](CN1CCCC1CN1C(=S)NC[C@@H]1Cc1ccc(O)cc1)N1C[C@H](Cc2ccc(O)cc2)N(CC2CCCCC2)C1=S (stereo partly drawn)	nt	-98.1	nt	nt	?	nt
SMILES	MARV entry inh	HCMV antiviral	LASV entry inh	Pf growth 48h	HCV inh	Pf growth 96h
Cc1cc(C)c(NC(=O)c2cc(S(=O)(=O)N3CCC4(CC3)OCCO4)ccc2F)c(C)c1	nt	i	i	nt	nt	nt
CCCCN(CC)CCCNC(=O)Nc1sc2nc3n(c(=O)c2c1C)CCC(C)CC3 (stereo not drawn)	10µM	i	nt	nt	nt	nt
COC(=O)[C@@]12C[C@@H](CC(=O)N3CCN(C(=O)C4CC4)CC3)C(=O)N(CCc3ccc(OC)c(OC)c3)C1=CCC(C)(C)C2	nt	i	nt	nt	nt	nt
CC(=O)C1CCC2C3CC=C4CC(SC(=N)N)CCC4(C)C3CCC12C (stereo not drawn)	11µM	i	?	nt	?	nt
CC(C)(C)OC(=O)C1C(=O)CC(C)(O)C(C(=O)OC(C)(C)C)C1c1cccnc1 (stereo not drawn)	i	i	i	nt	i	?
O=C(NCCc1ccc(Cl)cc1)C1COc2ccccc2C1 (stereo not drawn)	nt	i	i	nt	nt	nt
CCOc1ccc(NC(=O)CC2C(=O)N(c3cccc(C)c3)C(=O)N2Cc2ccco2)cc1 (stereo not drawn)	nt	i	i	nt	nt	nt
CCCCCCCCN1C(=O)[C@H](CC(=O)NCc2cccc(C(F)(F)F)c2)C[C@@]2(C(=O)OC)CCCCC=C12	nt	i	nt	nt	nt	nt
CCCC(=O)Nc1ccc(-c2csc(N/N=C\c3ccncc3)n2)cc1	?	?	?	8.3µM	?	?
Cc1ccc(CNC(=O)C2CCN(c3nn4cc(-c5ccc(F)cc5)nc4s3)CC2)cc1	nt	i	i	nt	nt	nt
Cn1cnnc1SCC(=O)Nc1cc(S(=O)(=O)N2CCCCC2)ccc1Cl	i	i	i	i	i	i
Cc1ccccc1-c1noc(-c2ccc(O)cc2)n1	?	i	?	i	14.1µM	i
CCN1CCN(c2ncnc3c2sc(=S)n3-c2ccccc2)CC1	i	i	i	i	i	?
CC(=O)c1sc(NC(=O)c2ccco2)nc1-c1ccccc1	nt	nt	nt	nt	i	i
CC(C)(C)N=C1NC(=NC(C)(C)C)c2ccccc21	15µM	-63	?	?	?	i
CC(C)(C)NCC(O)c1cc(Cl)c(N)c(Cl)c1 (stereo not drawn)	i	i	i	12µM	i	10.7µM!
C=CCN(C(=O)c1csnn1)C(C(=O)NC1CCCC1)c1ccccc1 (stereo not drawn)	i	i	i	i	i	?
Cc1ccc(CCN2CC(C(=O)NCCCN3CCCCC3)CC2=O)cc1 (stereo not drawn)	nt	i	nt	i	i	7.38µM
Cc1ccc(Cn2c(N)nc3ccccc32)cc1	?	?	i	i	10µM	i
CCOc1ccc(/C=N/NC(=O)C(OC)c2ccccc2)cc1 (stereo not drawn)	?	i	i	?	i	9.3µM
CC(C)(C)NC(=O)C1CCN(S(=O)(=O)c2ccc(Br)cc2)CC1	i	i	i	9.28µM	i	i
Cc1cc(C)cc(NC(=O)N2CCN(C/C=C/c3ccccc3)CC2)c1	i	i	i	i	i	2.94µM
Cc1ccc(N2CC(NC(=O)c3ccccc3C(F)(F)F)CC2=O)cc1C (stereo not drawn)	nt	i	i	nt	nt	nt
Fc1ccc(F)c(CNc2ncnc3cc(Cl)ccc23)c1	?	i	i	?	?	?
CN1NC(=O)CC1c1ccccc1 (stereo not drawn)	i	i	i	nt	i	nt
O=C1C=C(c2ccc(-c3ccccc3)cc2)C[C@@H](c2ccc(Cl)cc2)C1	nt	i	nt	?	i	i
